Gal4-VP16 FLuc – inhibits Gal4-VP16 luciferase reporter, ROR gamma counter-screen; Drosophila S2 Gal4-VP16 UAS-luciferase, luminescence, 20 h; Potency, µM (titrated, usually from 53.6 µM), inactives show top-dose activity, negative = inhibition, actives largely listed as inhibitors; 310,000 tested, 3.5% active;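 further: Gal4-VP16 expression switched on by copper sulfate through the metallothionein promoter; potency means the concentration at half of the fitted maximal effect; nearly all actives have a fitted effect of over 50% in size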
ELG1 DNA repair – ELG1-dependent DNA repair inhibition | HEK293T ELG1-luciferase reporter, luminescence, 16 h; DNA damage induced by 5-fluorouridine | AID 504467 | Potency, µM (series often up to 46.1 µM), inactives show at the highest dose activity change, negative = inhibition, hits mostly inhibitors | 330,000 tested, 2.3% active; further: potency means the concentration at half of the fitted maximal effect; nearly all actives have a fitted effect of over 55% in size
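Quantitative HTS, concentration-response format. 2,000 cells/well co-treated with 5-fluorouridine and compound, 16 hr in 5% CO2 at 37 °C; ONE-Glo luminescence read after 30 min.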
IL-1B inflam inh – blocks inflammasome-driven IL-1 beta release; THP-1 LPS/ATP IL-1B secretion, AlphaLISA, 16 h; hits give low values; activity change, % at 57.5 µM; 360,000 tested, 4.7% active; AID 743279; in the data active means activity change below about -50%; inconclusive means mostly about -30% to -49%
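Secreted IL-1B measured by AlphaLISA bead assay after 16 h compound exposure of THP-1 cells; compounds (final up to 57.5 uM) added 1 h before LPS (250 ng/mL) and ATP (1.25 mM) stimulation; lower signal means less secretion.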
RORgamma inh – inhibitors of mouse ROR gamma transcriptional activity; P51450; Drosophila S2 Gal4-RORgamma UAS-luciferase reporter, 20 h; Potency, µM (titrated, usually from 53.6 µM), for the others: top-dose activity change, negative = inhibition, actives largely listed as inhibitors; 310,000 tested, 5.4% active; AID 2551; further: potency means the concentration at half of the fitted maximal effect; nearly all actives have a fitted effect of over 60% in size
Target sequence (P51450 whole entry, looked up, the tested form may be a part): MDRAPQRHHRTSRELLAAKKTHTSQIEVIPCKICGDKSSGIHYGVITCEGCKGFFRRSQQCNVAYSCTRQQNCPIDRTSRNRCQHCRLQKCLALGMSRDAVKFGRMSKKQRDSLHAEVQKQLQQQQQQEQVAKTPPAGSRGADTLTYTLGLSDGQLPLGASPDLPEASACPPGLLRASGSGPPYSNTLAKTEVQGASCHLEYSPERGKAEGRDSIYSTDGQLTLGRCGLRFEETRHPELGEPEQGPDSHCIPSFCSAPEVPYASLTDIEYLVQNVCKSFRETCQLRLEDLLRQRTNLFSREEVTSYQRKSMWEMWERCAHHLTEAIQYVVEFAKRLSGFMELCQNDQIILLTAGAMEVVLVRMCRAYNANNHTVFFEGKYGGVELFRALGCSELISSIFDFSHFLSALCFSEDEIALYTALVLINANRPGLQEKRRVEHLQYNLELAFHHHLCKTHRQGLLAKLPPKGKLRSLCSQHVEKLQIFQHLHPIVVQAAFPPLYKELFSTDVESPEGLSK
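Luminescence from a UAS-regulated Photinus luciferase reporter in stably transfected Drosophila Schneider cells is measured; decreased signal marks ROR gamma inhibition. Fusion expression is induced by 700 uM copper sulfate for 20 hr.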
DT40 TDP1 no CPT – qHTS for Inhibitors of human tyrosyl-DNA phosphodiesterase 1 (TDP1): qHTS in cells in absence of CPT | DT40 Tdp1-/- hTDP1 cells, no CPT, ATP luminescence, 48 h | Potency, µM (top dose mostly 46.2 µM), for the others: at the highest dose activity change, negative = growth inhibition, actives largely listed as inhibitors | 420,000 tested, 15% active | AID 686978, 2013; further: potency means the concentration at half of the fitted maximal effect; nearly all actives have a fitted effect of over 55% in size
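Cells were dispensed at 400 per well, compounds added by pin tool, plates incubated ≥48 hr at 37 °C, then CellTiter-Glo added for 30 min at room temperature before luminescence reading. Line: DT40 Tdp1-/- complemented with hTDP1; camptothecin omitted.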
DT40 TDP1 CPT – DT40-hTDP1 cell growth loss with CPT; AID 686979; Potency, µM (highest dose often 46.2 µM), for inactives: top-dose activity change, negative = growth inhibition, actives largely listed as inhibitors; chicken DT40 Tdp1-/-;hTDP1 cells + 20 nM CPT, ATP luminescence, 48 h; 420,000 tested, 12% active; further: potency means the concentration at half of the fitted maximal effect; nearly all actives have a fitted effect of over 55% in size
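Cell growth measured by CellTiter-Glo luminescence after a minimum 48 h, 37 C compound exposure with 20 nM CPT in Tdp1-knockout DT40 cells stably expressing hTDP1, seeded 400/well; qHTS titration format.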
* marks the source's active call; other numbers are inactive results; [ ] = dose if it differs, or a comment. Compounds with a hit are over-represented: about 21% of the library has one in this group of screens. Unless noted, the call rests on the fitted dose curve; in most records, active means well fitted curve in the direction sought with a large enough effect; inconclusive means small, poorly fitted or top-dose-only effect, or another doubt; inactive means no such curve, though single readings can be large; an effect the other way counts as inactive or inconclusive. On the % scale 0 is the no-effect control and ±100 the full control effect.

For CCCOC(C(=O)OC1CCN(C)CC1)(c1ccccc1)c1ccccc1 the results were Gal4-VP16 FLuc 1%, RORgamma inh -25%, DT40 TDP1 no CPT 12µM* and DT40 TDP1 CPT 21µM*.
For Cn1c(O)c(C(=NCCN2CCCCC2)c2ccccc2Cl)c(=O)n(C)c1=O the results were Gal4-VP16 FLuc -14%, ELG1 DNA repair -19%, IL-1B inflam inh 2, RORgamma inh 0%, DT40 TDP1 no CPT -26% and DT40 TDP1 CPT inconclusive.
For CCn1nc(-c2cccs2)nc2c(=O)n(C)c(=O)nc1-2 the results were Gal4-VP16 FLuc 1.3µM*, ELG1 DNA repair inconclusive, IL-1B inflam inh -68*, RORgamma inh 0.79µM*, DT40 TDP1 no CPT 1.2µM* and DT40 TDP1 CPT 0.58µM*.
For COC(=O)[C@@H]1C[C@H]2CC[C@H](O)C[C@H]2N1CC1CC1 the results were Gal4-VP16 FLuc 10% and RORgamma inh 5%.
`COC(=O)C1=C(c2ccc(OC(F)(F)F)cc2)C[C@@H]2CC[C@H]1N2C(=O)NCc1ccc(F)cc1` gave ELG1 DNA repair -13%, IL-1B inflam inh -9, DT40 TDP1 no CPT 21µM* and DT40 TDP1 CPT 18µM*.
For COCCCNC(=O)Cn1cc(/C=C2\C(=O)NC(=O)N(c3ccccc3F)C2=O)c2ccccc21 the results were Gal4-VP16 FLuc inconclusive, ELG1 DNA repair inconclusive, IL-1B inflam inh -82*, RORgamma inh inconclusive, DT40 TDP1 no CPT inconclusive and DT40 TDP1 CPT inconclusive.
For COC(=O)[C@@H]1C[C@H](OC(C)=O)C(=O)[C@H]2[C@@]1(C)CC[C@H]1C(=O)O[C@H](c3ccoc3)C[C@]21C the results were Gal4-VP16 FLuc -20% and RORgamma inh 24%.
`O=C(Nc1cccc(F)c1)N1CCC2(CC1)CCN(C(=O)Oc1ccccc1)CC2` gave Gal4-VP16 FLuc inconclusive, RORgamma inh 42%, DT40 TDP1 no CPT 23µM* and DT40 TDP1 CPT inconclusive.
For CCN1C[C@]2(CO)CC[C@H](OC)[C@@]34C5C[C@H]6[C@H](OC)C5[C@](O)(C[C@H]6OC)[C@@](O)(C(OC)C23)[C@@H]14 (stereo partly specified) the results were IL-1B inflam inh -14, DT40 TDP1 no CPT 4% and DT40 TDP1 CPT 16%.
Screening COc1nc2ccccc2c(=O)n1-c1ccc(Cl)cc1 returned Gal4-VP16 FLuc -5%, ELG1 DNA repair 9%, IL-1B inflam inh 17, RORgamma inh 26%, DT40 TDP1 no CPT -25% and DT40 TDP1 CPT inconclusive.
Cc1ccc(C2CC3CCC(C2)N3Cc2ccccc2F)cc1 (stereo unspecified) was read as Gal4-VP16 FLuc 4%, ELG1 DNA repair inconclusive, IL-1B inflam inh -85*, RORgamma inh -11%, DT40 TDP1 no CPT inconclusive and DT40 TDP1 CPT inconclusive.
For CN(C)C(=O)OCc1n(C)cc[n+]1C the results were Gal4-VP16 FLuc -6%, ELG1 DNA repair 7%, IL-1B inflam inh -3, RORgamma inh 5%, DT40 TDP1 no CPT -10% and DT40 TDP1 CPT 2%.
CCC(=O)N1CC(=O)Nc2ccc(F)cc2C1c1ccc(F)cc1 (stereo unspecified) was read as Gal4-VP16 FLuc 4%, ELG1 DNA repair 3%, IL-1B inflam inh 13, RORgamma inh -8%, DT40 TDP1 no CPT -1% and DT40 TDP1 CPT -2%.
`Cn1ccc(NC(=O)CCl)n1` gave Gal4-VP16 FLuc 4.5µM*, ELG1 DNA repair -1%, IL-1B inflam inh -102*, RORgamma inh 5µM*, DT40 TDP1 no CPT inconclusive and DT40 TDP1 CPT inconclusive.
For Cc1ccc(-n2c(O)c(/C=N/c3ncc(Br)cc3Br)c(=O)[nH]c2=O)cc1 the results were Gal4-VP16 FLuc 2%[10 µM], ELG1 DNA repair -3%, IL-1B inflam inh 6, RORgamma inh -6%, DT40 TDP1 no CPT 9.2µM* and DT40 TDP1 CPT inconclusive.
For CCc1ccccc1NC(=O)C1CCCN(c2ncnc3onc(C)c23)C1 (stereo unspecified) the results were DT40 TDP1 no CPT 9.2µM* and DT40 TDP1 CPT 18µM*.
For CC[n+]1c(-c2ccccc2)c2cc(N)ccc2c2ccc(N)cc21 the results were Gal4-VP16 FLuc 11µM*, IL-1B inflam inh -99*, RORgamma inh inconclusive, DT40 TDP1 no CPT 0.15µM* and DT40 TDP1 CPT 0.16µM*.
C=CCN=C=S was read as Gal4-VP16 FLuc 8%, RORgamma inh -9%, DT40 TDP1 no CPT -9% and DT40 TDP1 CPT -6%.
`Cc1ccc(CCNC(=O)C2CCCN(Cc3nc(-c4cccc(Cl)c4)oc3C)C2)cc1` (stereo unspecified) gave DT40 TDP1 no CPT 15µM* and DT40 TDP1 CPT 12µM*.
`Cc1ccc(CN2C3CCCC2CC(NC(=O)c2ccc(F)cc2)C3)cc1` (stereo unspecified) gave Gal4-VP16 FLuc 1%, ELG1 DNA repair -12%, IL-1B inflam inh -16, RORgamma inh -30%, DT40 TDP1 no CPT inconclusive and DT40 TDP1 CPT -9%.
C=CCSc1nc2c(c(-c3ccsc3)c1C#N)CN(C)CC2 was read as Gal4-VP16 FLuc -12%, ELG1 DNA repair -3%, IL-1B inflam inh -11, RORgamma inh 15%, DT40 TDP1 no CPT 18µM* and DT40 TDP1 CPT inconclusive.
Screening Cc1ccc(C(O)P(=O)(OCCC(C)C)c2ccc(N(C)C)cc2)cc1 (stereo unspecified) returned Gal4-VP16 FLuc -11%, ELG1 DNA repair -22%, IL-1B inflam inh -16, RORgamma inh 20%, DT40 TDP1 no CPT -17% and DT40 TDP1 CPT inconclusive.
CC(C)Oc1ccc(C(=O)Nc2ccc3c(c2)CCCN3C(=O)c2cccs2)cc1 was read as DT40 TDP1 no CPT 6.5µM* and DT40 TDP1 CPT 12µM*.
`S=C(c1ccc(Cl)cc1)N1CCOCC1` gave Gal4-VP16 FLuc -1%, ELG1 DNA repair 1%, IL-1B inflam inh 3, RORgamma inh 8%, DT40 TDP1 no CPT -4% and DT40 TDP1 CPT inconclusive.
For S=C=Nc1cccc2ccccc12 the results were Gal4-VP16 FLuc 13µM* and RORgamma inh 6.3µM*.
Screening c1ccc2c(c1)-c1cccc3cccc-2c13 returned Gal4-VP16 FLuc -23%, ELG1 DNA repair 26%, IL-1B inflam inh -15, RORgamma inh 23%, DT40 TDP1 no CPT -19% and DT40 TDP1 CPT -14%.
